Our source for the PBM binding z-score values is the supplement of paper PMC6555819.

One assay has as its system RXRa homodimer (NR concentration 180 nM). Description: PBM binding z-score (relative to random genomic background probes); higher = stronger binding; sequences stand for … in GC…GCGATTGACAGCGTAGAATGAAGG
A digest of the protocol:
(§1)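 Random background probes are the reference for binding z-scores. These scores derive from regression-normalized fluorescence on custom Agilent 4×180K protein-binding microarrays incubated 1 h with ligand-free nuclear receptor dimers. Binding was detected with antibodies against each partner (one per run).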
TCGCGTAGGTTAGGGGCATTCAGAATGGCGTCGA had a PBM binding z-score of 0.821.
CCGACTGGGGCAGAAAGGATACCATACCATCCGG gave a PBM binding z-score of -0.344.
In turn, ATCTCTAGGTAAAGATAGTTCAGGGAATGCAAAT showed a PBM binding z-score of 0.459.
TAGCCTAGGTCGTGCGGGCCAGTATAGTGTCGGC showed a PBM binding z-score of 0.344.
The same measure, in the same setting: the figure for GCGACTGGGGCAACAGCAGGTTACCATAACTTAA is 0.454; for ACTAGCAGGCCAGGTTTGGGTCACTCAAACAAAG it is 0.628.
Still for that read-out and setting: the figure for TCTCGGAGGACAGGAAAGGTCAGAGCTCGACATC is 3.83; for CTCGAAAGGTCGTGCTCACGTGAGTATACCAAAC it is 4.71.
Same read-out and setting: the figure for TGAATGAGGTTATAAGATAAGGGAACGTTGCAAA is 1.79.
For the sequence TCTCGGAGGACACGAATGTCAGAGCTTTCCAGAG, the PBM binding z-score stood at 0.168.
The same measure, in the same setting: the value for TCGAGTAGGCTAGGGGCATTCAGAATGGCGTCGA was 0.0581; that for CGAACGAGGGCATGAGCTGATAGCAAATGCCGAT was 1.06; that for TCTAGTTGGTCAAAAGTCACACACTCGAAATGCG was 1.55.
In the case of CGTCTAAGGTCAGAGAGGTCAGTGAATGCCGAGT, the PBM binding z-score is 6.37.
The same measure, in the same setting: the figure for CATCGGAGGACAGAAGGTCAGAGCTGTCCGCTTT is 1.8.
The same measure, in the same setting: the figure for ACAGACAGGTTAGTGAAGGTAACTCAGCTGGACG is 0.511; for TCAGACAGGTGAAGGTAACGCAGGTACGCAGTCG it is 1.05; for CGAACTAGGTCAAGGTCAGTGAATCTCCGCACGC it is 4.11.

In a further assay the test system is THRa:RXRa (NR concentration 90 nM, RXRa partner concentration 90 nM). Described as above. The gist of the method:
as §1
Consider CCTTACGGGTCAAGGTTTTAGCACGGGTGGTACG, for which the PBM binding z-score amounted to 2.51.
Still for that read-out and setting: the figure for ATCGAAAGGTCGTGAGGTGAGTGTACAGAAAGGC is 3.48; for TCTTGTAGATCGGCAGGTTAAGAAAGCTGGCCAA it is 0.308; for ATCTCTAGGTAACAAGTTCAGTGTAAGAGAGGAC it is 1.8.
ATATGTAGGTTACATCCCGGTCATTCAGGCTATG showed a PBM binding z-score of 2.18.
Same read-out and setting: the figure for GCAGACAGGTGAGACGCAGGTAACTCAGGGTGGC is 0.763.
TAGCCTAGGTCAGGTCGGGCCAGTATACGCTATA: the PBM binding z-score came out at 3.92.
In turn, GGAACGAGGGCAAAGTTGATCGCATCTGTCGACG registered a PBM binding z-score of 1.19.
Take TGAATGAGGTTATAAGATCAGCGAACGTTGCAAA: the PBM binding z-score worked out at 1.61.
Still for that read-out and setting: the figure for CGAAGGAGGGCATGAGTTGATAGCAAATGCCGAT is 0.292.
Still for that read-out and setting: the value for CAAACTAGGTCACGAAAGGTCAATGTCGAATGAC was 5.27; that for GTACCACGGTGAATAGGTCGTTGATGAGTAGGCG was 0.209; that for CCTTACGTGTCACTCCAGGTTATAGCATCGGAGT was 3.43.
Same read-out and setting: the figure for TGACCAAGGTGAGCTGAGGTCGTTGATCCAACTC is 4.69; for TTACCAAGGCGAGCTGAGGTCGTTGATCCAACTC it is 3.13.
The sequence ATACCAAGGTGGTCGTGAGGTCGTTGATACTAAC registered a PBM binding z-score of 3.02.
Same read-out and setting: the value for AGAATGAGGTTATACGTAGATCAGGGGAGAAAGT was 2.25.
Same read-out and setting: the value for GCTAGTTGATCAGTAAAAGGTCACACACCGGTCG was 3.45; that for CAAACTAGGTCACCGGAAGTTCAAAGTCCGCATG was 3.85; that for GGAACGAGGGCAAAGATGATAGCATCTGTCGACG was 0.506.
Same read-out and setting: the value for TAGTCTAGGTCATGGGCCAGTATACCACGCGAAC was 3.3; that for CGTCCAACGTCAGAGAGGTCAGTGAATGCCGAGT was 2.39.
As for TCGCGTAGGTTAGGGGCATTCAGAATGGCGTCGA, the PBM binding z-score came out at 0.842.
On the same count and under the same terms, the figure for CCGACTGGGGCAGAAAGGATACCATACCATCCGG is -0.682; for ATCTCTAGGTAAAGATAGTTCAGGGAATGCAAAT it is 0.742.
The sequence TAGCCTAGGTCGTGCGGGCCAGTATAGTGTCGGC returned a PBM binding z-score of 0.675.
Still for that read-out and setting: the figure for GCGACTGGGGCAACAGCAGGTTACCATAACTTAA is 1.67; for ACTAGCAGGCCAGGTTTGGGTCACTCAAACAAAG it is 2.11; for TCTCGGAGGACAGGAAAGGTCAGAGCTCGACATC it is 3.25.
As to CTCGAAAGGTCGTGCTCACGTGAGTATACCAAAC, the PBM binding z-score is 2.41.
TGAATGAGGTTATAAGATAAGGGAACGTTGCAAA: the PBM binding z-score came out at 1.68.
Still for that read-out and setting: the value for TCTCGGAGGACACGAATGTCAGAGCTTTCCAGAG was 1.23; that for TCGAGTAGGCTAGGGGCATTCAGAATGGCGTCGA was 0.177; that for CGAACGAGGGCATGAGCTGATAGCAAATGCCGAT was 1.15.
The same measure, in the same setting: the figure for TCTAGTTGGTCAAAAGTCACACACTCGAAATGCG is 0.553; for CGTCTAAGGTCAGAGAGGTCAGTGAATGCCGAGT it is 4.66; for CATCGGAGGACAGAAGGTCAGAGCTGTCCGCTTT it is 2.07.
The same measure, in the same setting: the figure for ACAGACAGGTTAGTGAAGGTAACTCAGCTGGACG is 2.2; for TCAGACAGGTGAAGGTAACGCAGGTACGCAGTCG it is 1.01; for CGAACTAGGTCAAGGTCAGTGAATCTCCGCACGC it is 3.86.

Another assay deals with THRa homodimer (NR concentration 90 nM). The assay is described as above. A digest of the protocol: as §1
Take CCTTACGGGTCAAGGTTTTAGCACGGGTGGTACG: the PBM binding z-score came to 0.113.
Still for that read-out and setting: the value for ATCGAAAGGTCGTGAGGTGAGTGTACAGAAAGGC was 1.71.
Same read-out and setting: the figure for TCTTGTAGATCGGCAGGTTAAGAAAGCTGGCCAA is -0.309; for ATCTCTAGGTAACAAGTTCAGTGTAAGAGAGGAC it is 0.989; for ATATGTAGGTTACATCCCGGTCATTCAGGCTATG it is 1.44.
The same measure, in the same setting: the figure for GCAGACAGGTGAGACGCAGGTAACTCAGGGTGGC is -0.588.
As to TAGCCTAGGTCAGGTCGGGCCAGTATACGCTATA, the PBM binding z-score was found to be 0.761.
The same measure, in the same setting: the value for GGAACGAGGGCAAAGTTGATCGCATCTGTCGACG was -0.32; that for TGAATGAGGTTATAAGATCAGCGAACGTTGCAAA was -0.141; that for CGAAGGAGGGCATGAGTTGATAGCAAATGCCGAT was -0.803.
Same read-out and setting: the value for CAAACTAGGTCACGAAAGGTCAATGTCGAATGAC was 2.55.
Same read-out and setting: the figure for GTACCACGGTGAATAGGTCGTTGATGAGTAGGCG is -0.565.
On to CCTTACGTGTCACTCCAGGTTATAGCATCGGAGT, for which the PBM binding z-score worked out at 1.14.
As to TGACCAAGGTGAGCTGAGGTCGTTGATCCAACTC, the PBM binding z-score is 1.8.
Same read-out and setting: the figure for TTACCAAGGCGAGCTGAGGTCGTTGATCCAACTC is 1.16; for ATACCAAGGTGGTCGTGAGGTCGTTGATACTAAC it is 2.64; for AGAATGAGGTTATACGTAGATCAGGGGAGAAAGT it is 0.738.
The sequence GCTAGTTGATCAGTAAAAGGTCACACACCGGTCG displayed a PBM binding z-score of 1.59.
Same read-out and setting: the figure for CAAACTAGGTCACCGGAAGTTCAAAGTCCGCATG is 2.14; for GGAACGAGGGCAAAGATGATAGCATCTGTCGACG it is -0.734.
The same measure, in the same setting: the figure for TAGTCTAGGTCATGGGCCAGTATACCACGCGAAC is 2.25; for CGTCCAACGTCAGAGAGGTCAGTGAATGCCGAGT it is 0.645.
The same measure, in the same setting: the figure for TCGCGTAGGTTAGGGGCATTCAGAATGGCGTCGA is 0.102; for CCGACTGGGGCAGAAAGGATACCATACCATCCGG it is -0.741; for ATCTCTAGGTAAAGATAGTTCAGGGAATGCAAAT it is 0.0152.
As for TAGCCTAGGTCGTGCGGGCCAGTATAGTGTCGGC, the PBM binding z-score is -0.487.
Still for that read-out and setting: the value for GCGACTGGGGCAACAGCAGGTTACCATAACTTAA was -0.275.
On the same count and under the same terms, the value for ACTAGCAGGCCAGGTTTGGGTCACTCAAACAAAG was 0.999; that for TCTCGGAGGACAGGAAAGGTCAGAGCTCGACATC was 0.943; that for CTCGAAAGGTCGTGCTCACGTGAGTATACCAAAC was -0.0324.
TGAATGAGGTTATAAGATAAGGGAACGTTGCAAA: the PBM binding z-score amounted to 0.04.
Same read-out and setting: the figure for TCTCGGAGGACACGAATGTCAGAGCTTTCCAGAG is 0.52; for TCGAGTAGGCTAGGGGCATTCAGAATGGCGTCGA it is -0.929.
The sequence CGAACGAGGGCATGAGCTGATAGCAAATGCCGAT gave a PBM binding z-score of -0.325.
On the same count and under the same terms, the figure for TCTAGTTGGTCAAAAGTCACACACTCGAAATGCG is 0.457.
Same read-out and setting: the value for CGTCTAAGGTCAGAGAGGTCAGTGAATGCCGAGT was 3.81; that for CATCGGAGGACAGAAGGTCAGAGCTGTCCGCTTT was 0.044; that for ACAGACAGGTTAGTGAAGGTAACTCAGCTGGACG was -0.138.
The same measure, in the same setting: the value for TCAGACAGGTGAAGGTAACGCAGGTACGCAGTCG was 0.208.
With CGAACTAGGTCAAGGTCAGTGAATCTCCGCACGC, the PBM binding z-score was 3.15.
